Screens: PubChem BioAssay, National Center for Advancing Translational Sciences (NCATS)
An excerpt weighted towards active compounds, which were near 3.4% of everything screened.
Luciferase inh: qHTS Assay for Inhibitors of Firefly Luciferase; Potency, µM (series often up to 57.1 µM), actives largely listed as inhibitors; 72,000 compounds, 2.2% hits; purified firefly luciferase, luminescence, 8 min; note: nearly all actives have a fitted effect of over 40% in size
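Here, luciferase activity is measured as luminescence following an 8 min room-temperature reaction at 10 uM ATP, pH 7.2. Every library sample is titrated.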
Tau fil binding: qHTS Assay for Tau Filament Binding; recombinant tau filaments, thioflavin S fluorescence, 15 h; filaments grown with octadecylsulfate alongside compound; Potency, µM (titrated, usually from 57.1 µM); 71,000 compounds, 2% hits; AID 596, 2007;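 note: actives lower thioflavin S fluorescence by blocking filaments or displacing dye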
Target sequence (P10636 whole entry, looked up): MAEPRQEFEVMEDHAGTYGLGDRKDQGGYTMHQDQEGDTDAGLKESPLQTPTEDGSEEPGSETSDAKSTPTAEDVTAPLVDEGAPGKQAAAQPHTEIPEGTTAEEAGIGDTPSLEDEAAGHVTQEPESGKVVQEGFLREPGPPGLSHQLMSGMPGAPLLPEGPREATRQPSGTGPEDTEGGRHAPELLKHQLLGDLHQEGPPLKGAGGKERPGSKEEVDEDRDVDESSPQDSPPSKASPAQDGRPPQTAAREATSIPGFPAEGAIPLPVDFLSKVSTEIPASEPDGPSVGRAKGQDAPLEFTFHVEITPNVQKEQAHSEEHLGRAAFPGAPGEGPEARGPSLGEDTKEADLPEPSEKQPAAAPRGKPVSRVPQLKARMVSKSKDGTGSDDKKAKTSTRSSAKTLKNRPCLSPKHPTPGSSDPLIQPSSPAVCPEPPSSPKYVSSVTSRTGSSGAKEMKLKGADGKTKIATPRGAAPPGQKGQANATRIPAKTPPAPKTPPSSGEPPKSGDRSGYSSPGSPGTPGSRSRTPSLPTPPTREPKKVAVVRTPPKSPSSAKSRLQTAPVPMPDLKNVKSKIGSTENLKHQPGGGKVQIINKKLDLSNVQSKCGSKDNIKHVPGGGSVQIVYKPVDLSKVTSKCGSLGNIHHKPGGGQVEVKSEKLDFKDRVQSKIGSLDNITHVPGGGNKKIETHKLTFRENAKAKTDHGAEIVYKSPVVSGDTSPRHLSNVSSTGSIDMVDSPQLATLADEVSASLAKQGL
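Quantitative HTS: thioflavine S signal from ODS-induced tau filaments, excited at 450 nm, emission 510 nm. Conditions: 1 uM tau, 30 uM ODS, 15 h at 37 C, pH 7.4.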
p53ts 39C tox: qHTS Screen for Compounds that Selectively Target Cancer Cells with p53 Mutations: Cytotoxicity of p53ts Cells at the Nonpermissive Temperature | 130,000 compounds, 1.5% hits | H1299-p53A138V viability at 39C, ATP luminescence, 24 h | AID 902, 2007 | Potency, µM (top dose mostly 46.1 µM), most hits filed as cytotoxic; note: nearly all actives have a fitted effect of over 55% in size
Imprint erasure: qHTS Assay for Compounds that Induce Erasure of Genomic Imprints | mouse ES Peg3-LacZ reporter, beta-gal luminescence, 40 h | Potency, µM (series often up to 60.7 µM), hits mostly activators | 110,000 compounds, 0.02% hits | AID 1948, 2009
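Readout: BetaGlo luminescence (5 min, room temp) for LacZ from the normally silent maternal Peg3 allele in female Peg3LacZ-Neo ES cells. Cells 300/well, 40 h, 37C, 5% CO2. Data normalized per plate to negative controls.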
p53ts 32C kill: qHTS Screen for Compounds that Selectively Target Cancer Cells with p53 Mutations: Cytotoxicity of p53ts Cells at the Permissive Temperature; Potency, µM (doses to about 46.1 µM), most hits filed as cytotoxic; H1299-p53A138V at 32C, ATP luminescence viability, 24 h; 130,000 compounds, 0.93% hits; note: nearly all actives have a fitted effect of over 55% in size
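Viability by ATPlite luminescence after 24 h compound treatment (up to 46 uM) at the permissive 32C. Cells are H1299 carrying p53 A138V. Scale runs from DMSO basal to 100 uM tamoxifen as full kill; AC50 from Hill fits.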
Each line names hits and unclear results; the compound was inactive in the other large screens; ! = repeats disagree. Calls come from the whole dose curve; as a rule, active = well fitted curve in the direction sought with a large enough effect; inconclusive = small, poorly fitted or top-dose-only effect, or another doubt; inactive = no such curve, though single readings can be large; an effect the other way counts as inactive or inconclusive.

COc1ccc(Cl)cc1NC(=O)Cn1c(=O)n(Cc2ccc(F)cc2)c(=O)c2cccnc21	none (no result: Luciferase inh, Tau fil binding)
COc1cccc(Cn2c(=O)cnc3cnc(Nc4cccc(OC)c4)nc32)c1	Tau fil binding inconclusive
O=C(/C=C\c1ccc(O)c(O)c1)O[C@H]1C[C@@](O)(C(=O)O)C[C@H](O)[C@@H]1O	Tau fil binding inconclusive (no result: p53ts 39C tox, Imprint erasure, p53ts 32C kill)
Cc1ccc(S(=O)(=O)NCc2nc3cccnc3n2Cc2ccccc2Cl)c(C)c1	none (no result: Luciferase inh, Tau fil binding)
O=C1c2ccccc2C(=O)C1c1ccncc1	Luciferase inh 7.9µM, p53ts 39C tox 3.2µM, p53ts 32C kill 3.2µM
COc1ccc(N/C(C)=C2/C(=O)C(=O)N(CCO)C2c2ccc(Br)cc2)cc1 (configuration not stated)	Tau fil binding 16µM
CCn1c(=O)c2sccc2n2c(CCCC(=O)N3CCN(c4ccc(OC)cc4)CC3)nnc12	none (no result: Luciferase inh, Tau fil binding)
Nc1ccc(-c2ccc(N)c(O)c2)cc1O	Tau fil binding 5µM (no result: Luciferase inh)
CCCn1cc(S(=O)(=O)c2ccc(OC)cc2)c(=O)c2cc(F)c(N3CCCC(C)C3)cc21 (configuration not stated)	none (no result: Luciferase inh, Tau fil binding, p53ts 39C tox, Imprint erasure)
O=C(CSc1c2c(nc3ccc(Cl)cc13)CCCC2)N1CCCCC1	p53ts 39C tox inconclusive, p53ts 32C kill inconclusive (no result: Luciferase inh, Tau fil binding)
Cc1cc(C)c2nc(N(Cc3cccnc3)C(=O)CCS(=O)(=O)c3ccccc3)sc2c1	none (no result: Luciferase inh, Tau fil binding)
O=C(Nc1ccc(Cl)c(Cl)c1)N1CCC(c2ccccc2)C1 (configuration not stated)	p53ts 39C tox inconclusive, p53ts 32C kill inconclusive (no result: Luciferase inh, Tau fil binding)
COc1cc(OC)cc(C(=O)Nc2cccc(C(C)=O)c2)c1	Luciferase inh inconclusive
COc1ccc(NC(=O)C(=O)NCC(c2cccnc2)N2CCc3ccccc3C2)cc1 (configuration not stated)	p53ts 39C tox 10µM, p53ts 32C kill inconclusive (no result: Luciferase inh, Tau fil binding)
CCOC(=O)c1[nH]c2ccc(OC)cc2c1NC(=S)N1CCN(c2ccc(F)cc2)CC1	none (no result: Luciferase inh, Tau fil binding, Imprint erasure)
CCN(CCNC(=O)C1CCN(Cc2nc(-c3ccc(Cl)cc3)oc2C)CC1)c1ccccc1	p53ts 39C tox inconclusive, p53ts 32C kill 25µM
CCn1cc2nc(SCC(=O)Nc3ccc(OC)c(OC)c3)n(Cc3ccc(Cl)cc3)c(=O)c2n1	none (no result: Luciferase inh, Tau fil binding)
CCc1ccc(C(=O)c2cn(CC(=O)Nc3ccc4c(c3)OCO4)c3ccc(CC)cc3c2=O)cc1	p53ts 39C tox 12.6µM, p53ts 32C kill inconclusive (no result: Luciferase inh, Tau fil binding)
COc1ccc2nc(-c3ccccc3)[nH]c2c1	Luciferase inh 6.31µM, p53ts 39C tox 12.6µM, p53ts 32C kill 10µM
O=S(=O)(O)c1ccc(N=Nc2ccccc2)cc1	none
COc1cc(NC(=O)CN2C(=O)C(c3ccc(C)cc3)=NC23CCCCC3)cc(OC)c1	none (no result: Luciferase inh, Tau fil binding)
Cc1ccc(OCC(=O)Nc2ccccc2C(=O)OCc2cc(=O)n3ccsc3n2)cc1C	none (no result: Luciferase inh, Tau fil binding)
CS(=O)(=O)N1CCc2cc(C(=O)OCC(=O)c3ccccc3)ccc21	Luciferase inh 13µM
Cc1sc(NC(=O)c2ccc(Cl)s2)c(C(N)=O)c1C	Luciferase inh 10µM, p53ts 39C tox inconclusive, p53ts 32C kill inconclusive
COc1ccc(/C=C/C(=O)c2ccc(C)s2)cc1	p53ts 32C kill 32µM (no result: Luciferase inh, Tau fil binding)
Cc1ccc(-c2cc(-c3ccccc3Cl)[nH]n2)c(O)c1	Luciferase inh 10µM, p53ts 39C tox inconclusive
COc1ccc(C2CC(=O)Nc3c2c(=O)nc2c(C)cccn32)cc1 (configuration not stated)	none (no result: Luciferase inh, Tau fil binding)
c1ccc2c(c1)NC1(CCCCC1)n1c-2nc2ccccc21	Luciferase inh 12.6µM, p53ts 39C tox inconclusive, p53ts 32C kill inconclusive
CCOc1ccc(CNC(=O)Cn2nc(C)c3sc4ccccc4c3c2=O)cc1	none (no result: Luciferase inh, Tau fil binding)
CCOc1ccc(NC(=O)[C@H]2O[C@@H]3OC(C)(C)O[C@@H]3[C@H]3OC(C)(C)O[C@H]32)cc1	none (no result: Luciferase inh, Tau fil binding)
C[C@H]1[C@H](C)CC[C@]2(C(=O)O)CC[C@]3(C)C(=CCC4[C@@]5(C)CC[C@H](O)C(C)(C)[C@@H]5CC[C@]43C)[C@H]12 (some centres not stated)	none (no result: Luciferase inh, Tau fil binding)
CCc1ccc(NC(=O)c2cc(-c3ccco3)on2)cc1	Luciferase inh inconclusive, Tau fil binding 16µM
C=CCOC(=O)C(C#N)c1nc2ccccc2nc1N1CCCC1 (configuration not stated)	Tau fil binding 16µM
COc1ccc(-n2nc3cc(C)c(NC(=O)c4cccnc4)cc3n2)cc1	Luciferase inh 2.5µM
CCCCCOc1ccc(N2C(=O)CC(N(O)c3ccccc3)C2=O)cc1 (configuration not stated)	Tau fil binding 12.6µM
CCc1ccc(C(=O)c2cn(CC(=O)Nc3ccc4c(c3)OCO4)c3ccc(Cl)cc3c2=O)cc1	p53ts 39C tox 12.6µM (no result: Luciferase inh, Tau fil binding)
CCN(CC)c1ccc(NC(=O)c2sc3ccccc3c2Cl)cc1	none (no result: Luciferase inh, Tau fil binding)
Nc1ccc(N)c(Cl)c1	Tau fil binding 31.6µM (no result: Luciferase inh)
COc1ccc(CCn2c(-c3ccco3)nc3nc4ccccc4nc32)cc1	Tau fil binding 12.6µM
CCCSc1nnc2nc3c(nn12)c1ccccc1n3C	Tau fil binding 15.8µM
CCOC(=O)c1cc2occc2n1CC(=O)N1CCOCC1	none
O=c1c(-c2ccc(O)cc2)coc2cc(O)cc(O)c12	Tau fil binding inconclusive, p53ts 39C tox inconclusive, p53ts 32C kill 10µM!
O=C(NCCN1CCN(c2ccccc2)CC1)c1cccn2c(=O)c3cc(Cl)ccc3nc12	Tau fil binding 16µM
COc1ccccc1CCn1c(=O)c(-c2ccc(Cl)cc2)nc2cncnc21	Tau fil binding 13µM (no result: Imprint erasure)
CCN1CCCC1CNC(=O)c1ccc(-n2c(=O)c(=O)[nH]c3ccccc32)cc1 (configuration not stated)	none (no result: Luciferase inh, Tau fil binding, Imprint erasure)
Cn1cc(-c2nc3cnc(Oc4cccc(Cl)c4)nc3n(C3CC3)c2=O)c2ccccc21	none
O=c1c(-c2ccccc2)nc2cnc(Oc3ccccc3)nc2n1C1CC1	none (no result: Imprint erasure)
O=C(NCCN1CCN(c2cccc(Cl)c2)CC1)c1cccn2c(=O)c3ccccc3nc12	none
CCc1ccc(NS(=O)(=O)c2ccc(Cl)cc2OC)cc1	none (no result: Luciferase inh, Tau fil binding, Imprint erasure)
Nc1cc(C(=O)c2cccs2)ccc1Cl	Tau fil binding 15.8µM
Cc1ccc(C(=O)NCCSc2c[nH]c3ccccc23)cc1C	none (no result: Luciferase inh, Tau fil binding)
CCOc1ccccc1NC(=O)c1ccc2c(Cl)c3c(nc2c1)CCC3	p53ts 39C tox 3.98µM, p53ts 32C kill inconclusive (no result: Luciferase inh, Tau fil binding)
CCOc1ccc(NC(=O)c2ccncc2)cc1	none
CC(C)(C)NC(=O)Nc1ccc2nccnc2c1	Luciferase inh 16µM, p53ts 39C tox inconclusive, p53ts 32C kill inconclusive
CCOC(=O)C1=C(C)N=c2s/c(=C/c3ccco3)c(=O)n2C1c1cccc(OC)c1 (configuration not stated)	Tau fil binding 3.16µM
COc1ccccc1N1CCN(c2nc3ccccc3nc2C(C#N)C(=O)OC(C)C)CC1 (configuration not stated)	Tau fil binding 7.9µM
CCn1cc(C(=O)NCCc2ccc(Cl)cc2)c(=O)c2cc(S(=O)(=O)N3CCC(C)CC3)ccc21	none (no result: Luciferase inh, Tau fil binding)
Cc1ccc(NC(=O)NC2=N/C(=C(/C#N)C(=O)N3CCCC3)c3ccccc32)cc1	Tau fil binding 5µM
COc1ccc(CNCCC(c2ccc(C)cc2)c2ccco2)cc1 (configuration not stated)	p53ts 39C tox inconclusive (no result: Luciferase inh, Tau fil binding)
